# Data from the supplement of paper PMC8728848.
# The full list was thinned out, with the strongest signals kept by preference.
# B1: Epa22 (Candida glabrata) (protein)
# chain: MGSSHHHHHHSSGLVPRGSHMKRALSSQNPFGYPIGCSPQSTNVIPGLTMELYSYPIVSGTPPNCYDASYVDPEYPRTGYLKRKMIGKSTGVTGSLNYKFSVEKACMVKYGNLPAGYNYNEPLTVSNFTMLLYGYFKPQTSGIHTFFVNADDLLYINFGAGNAFDCCKREDSKFKLGEYVAYDIWHVDSSKNKVSLNLEKDVYYPIRMFFNNIGKDSSLDLSFSVNGAVEHITDFSGYLYSVPDQPDACPAPIGYDTTCK
# Columns and labels:
# Test in all cases: glycan array binding signal (z-score within array); higher = stronger binding
# Conditions in all cases: glycan notation: IUPAC condensed, linker removed
# [1] = biological target: Fuc(a1-2)Gal(b1-4)GlcNAc(b1-3)Gal(b1-4)GlcNAc(b1-2)Man(a1-3)[Fuc(a1-2)Gal(b1-4)GlcNAc(b1-3)Gal(b1-4)GlcNAc(b1-2)Man(a1-6)]Man(b1-4)GlcNAc(b1-4)GlcNAc
# Summary of the method: (§1)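 Negative Z-scores can be read as non-binding. The Z-score is calculated within each array and then averaged across arrays of one protein sequence at different concentrations or buffers and across linkers. Arrays, 3228 in all, were curated from the Consortium for Functional Glycomics database and kept only where the protein sequence was available.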
# [2] = biological target: Fuc(a1-2)Gal6S(b1-3)GlcNAc6S
# Summary of the method: as §1
# [3] = biological target: Fuc(a1-2)[Gal(a1-3)]Gal(b1-4)[Fuc(a1-3)]GlcNAc(b1-3)GalNAc
# Summary of the method: as §1
# [4] = biological target: Fuc(a1-2)[Gal(a1-4)]Gal(b1-4)GlcNAc
# Summary of the method: as §1
# [5] = biological target: Fuc(a1-2)[GalNAc(a1-3)]Gal(b1-4)GlcNAc(b1-3)Gal(b1-4)GlcNAc(b1-3)Gal(b1-4)GlcNAc
# Summary of the method: as §1
# [6] = biological target: Gal(a1-3)Gal(b1-3)GlcNAc(b1-6)GalNAc
# Summary of the method: as §1
# Gal(a1-3)Gal(b1-4)GlcNAc = biological target: Gal(a1-3)Gal(b1-4)GlcNAc
# Summary of the method: as §1
# [7] = biological target: Gal(a1-3)Gal(b1-4)GlcNAc(b1-2)Man
# Summary of the method: as §1
# Gal(a1-4)GlcNAc = biological target: Gal(a1-4)GlcNAc
# Summary of the method: as §1
# Gal(a1-6)Glc = biological target: Gal(a1-6)Glc
# Summary of the method: as §1
# Gal(b1-3)Gal = biological target: Gal(b1-3)Gal
# Summary of the method: as §1
# [8] = biological target: Gal(b1-3)GalNAc(a1-3)[Fuc(a1-2)]Gal(b1-4)GlcNAc
# Summary of the method: as §1
# [9] = biological target: Gal(b1-3)GalNAc(b1-4)Gal(b1-4)Glc
# Summary of the method: as §1
# [10] = biological target: Gal(b1-3)GlcNAc(a1-6)Gal(b1-4)GlcNAc
# Summary of the method: as §1
# [11] = biological target: Gal(b1-3)GlcNAc(b1-3)Gal(b1-4)GlcNAc
# Summary of the method: as §1
# [12] = biological target: Gal(b1-3)GlcNAc(b1-3)Gal(b1-4)GlcNAc(b1-6)[Gal(b1-3)GlcNAc(b1-3)]Gal(b1-4)Glc
# Summary of the method: as §1
# [13] = biological target: Gal(b1-4)GlcNAc(b1-2)[Gal(b1-4)GlcNAc(b1-6)]Man(a1-6)[GlcNAc(b1-4)][Gal(b1-4)GlcNAc(b1-2)Man(a1-3)]Man(b1-4)GlcNAc(b1-4)GlcNAc
# Summary of the method: as §1
# [14] = biological target: Gal(b1-4)GlcNAc(b1-3)Gal(b1-4)GlcNAc(b1-2)Man(a1-3)[Gal(b1-4)GlcNAc(b1-3)Gal(b1-4)GlcNAc(b1-2)Man(a1-6)]Man(b1-4)GlcNAc(b1-4)GlcNAc
# Summary of the method: as §1
# [15] = biological target: Gal(b1-4)GlcNAc(b1-3)Gal(b1-4)GlcNAc(b1-3)Gal(b1-4)GlcNAc(b1-3)Gal(b1-4)GlcNAc(b1-3)Gal(b1-4)GlcNAc(b1-2)Man(a1-3)[Gal(b1-4)GlcNAc(b1-3)Gal(b1-4)GlcNAc(b1-3)Gal(b1-4)GlcNAc(b1-3)Gal(b1-4)GlcNAc(b1-3)Gal(b1-4)GlcNAc(b1-2)Man(a1-6)]Man(b1-4)GlcNAc(b1-4)[Fuc(a1-6)]GlcNAc
# Summary of the method: as §1
# [16] = biological target: Gal(b1-4)GlcNAc(b1-3)GalNAc
# Summary of the method: as §1
# [17] = biological target: Gal(b1-4)GlcNAc(b1-3)[GlcNAc(b1-6)]Gal(b1-4)GlcNAc
# Summary of the method: as §1
# Gal4S(b1-4)GlcNAc = biological target: Gal4S(b1-4)GlcNAc
# Summary of the method: as §1
# Gal6S(b1-3)GlcNAc6S = biological target: Gal6S(b1-3)GlcNAc6S
# Summary of the method: as §1
# Gal6S(b1-4)Glc6S = biological target: Gal6S(b1-4)Glc6S
# Summary of the method: as §1
# Gal6S(b1-4)GlcNAc6S = biological target: Gal6S(b1-4)GlcNAc6S
# Summary of the method: as §1
# [18] = biological target: GalNAc(b1-3)Gal(a1-4)Gal(b1-4)GlcNAc(b1-3)Gal(b1-4)Glc
# Summary of the method: as §1
# GalNAc(b1-3)GalNAc = biological target: GalNAc(b1-3)GalNAc
# Summary of the method: as §1
# [19] = biological target: GalNAc(b1-4)GlcNAc(b1-2)Man
# Summary of the method: as §1
# GlcA(b1-6)Gal = biological target: GlcA(b1-6)Gal
# Summary of the method: as §1
# [20] = biological target: GlcNAc(a1-4)Gal(b1-4)GlcNAc(b1-3)Gal(b1-4)GlcNAc
# Summary of the method: as §1
# [21] = biological target: GlcNAc(b1-2)Man(a1-3)[GlcNAc(b1-4)][GlcNAc(b1-2)Man(a1-6)]Man(b1-4)GlcNAc(b1-4)[Fuc(a1-6)]GlcNAc
# Summary of the method: as §1
# [22] = biological target: GlcNAc(b1-2)[GlcNAc(b1-4)]Man(a1-3)[GlcNAc(b1-2)Man(a1-6)]Man(b1-4)GlcNAc(b1-4)GlcNAc
# Summary of the method: as §1
# [23] = biological target: GlcNAc(b1-3)Gal(b1-4)GlcNAc
# Summary of the method: as §1
# [24] = biological target: GlcNAc(b1-3)Gal(b1-4)GlcNAc(b1-2)Man(a1-3)[GlcNAc(b1-3)Gal(b1-4)GlcNAc(b1-2)Man(a1-6)]Man(b1-4)GlcNAc(b1-4)GlcNAc
# Summary of the method: as §1
# [25] = biological target: GlcNAc(b1-3)Gal(b1-4)GlcNAc(b1-3)Gal(b1-4)GlcNAc(b1-3)Gal(b1-4)GlcNAc(b1-2)[GlcNAc(b1-3)Gal(b1-4)GlcNAc(b1-3)Gal(b1-4)GlcNAc(b1-3)Gal(b1-4)GlcNAc(b1-6)]Man(a1-6)[GlcNAc(b1-3)Gal(b1-4)GlcNAc(b1-3)Gal(b1-4)GlcNAc(b1-3)Gal(b1-4)GlcNAc(b1-2)Man(a1-3)]Man(b1-4)GlcNAc(b1-4)[Fuc(a1-6)]GlcNAc
# Summary of the method: as §1
# [26] = biological target: GlcNAc(b1-3)[GlcNAc(b1-4)][GlcNAc(b1-6)]GlcNAc
# Summary of the method: as §1
# Man(a1-6)Man = biological target: Man(a1-6)Man
# Summary of the method: as §1
# [27] = biological target: Neu5Ac(a2-3)Gal(b1-3)[Fuc(a1-4)]GlcNAc(b1-3)Gal(b1-4)[Fuc(a1-3)]GlcNAc
# Summary of the method: as §1
# [28] = biological target: Neu5Ac(a2-3)Gal(b1-4)GlcNAc(b1-2)Man(a1-3)[Neu5Ac(a2-3)Gal(b1-4)GlcNAc(b1-2)Man(a1-6)]Man(b1-4)GlcNAc(b1-4)GlcNAc
# Summary of the method: as §1
# [29] = biological target: Neu5Ac(a2-3)Gal(b1-4)GlcNAc(b1-3)Gal(b1-4)GlcNAc(b1-6)[Gal(b1-3)]GalNAc
# Summary of the method: as §1
# [30] = biological target: Neu5Ac(a2-3)Gal(b1-4)[Fuc(a1-3)]GlcNAc(b1-3)Gal
# Summary of the method: as §1
# [31] = biological target: Neu5Ac(a2-3)Gal(b1-4)[Fuc(a1-3)]GlcNAc(b1-3)Gal(b1-4)[Fuc(a1-3)]GlcNAc(b1-3)Gal(b1-4)[Fuc(a1-3)]GlcNAc
# Summary of the method: as §1
# [32] = biological target: Neu5Ac(a2-6)Gal(b1-4)GlcNAc(b1-2)Man(a1-6)Man(b1-4)GlcNAc(b1-4)GlcNAc
# Summary of the method: as §1
# [33] = biological target: Neu5Ac(a2-6)Gal(b1-4)GlcNAc(b1-3)[Neu5Ac(a2-6)Gal(b1-4)GlcNAc(b1-6)]GalNAc
# Summary of the method: as §1
# [34] = biological target: Neu5Ac(a2-8)Neu5Ac(a2-3)Gal(b1-3)GalNAc(b1-4)[Neu5Ac(a2-8)Neu5Ac(a2-3)]Gal(b1-4)Glc
# Summary of the method: as §1
binder,measurement,setting,value
B1,glycan array binding signal (z-score),[1],-0.382
same,glycan array binding signal (z-score),[2],5.1
same,glycan array binding signal (z-score),[3],-0.345
same,glycan array binding signal (z-score),[4],4.5
same,glycan array binding signal (z-score),[5],-0.366
same,glycan array binding signal (z-score),[6],3.74
same,glycan array binding signal (z-score),Gal(a1-3)Gal(b1-4)GlcNAc,5.2
same,glycan array binding signal (z-score),[7],4.75
same,glycan array binding signal (z-score),Gal(a1-4)GlcNAc,5.91
same,glycan array binding signal (z-score),Gal(a1-6)Glc,6.63
same,glycan array binding signal (z-score),Gal(b1-3)Gal,1.3
same,glycan array binding signal (z-score),[8],-0.36
same,glycan array binding signal (z-score),[9],0.34
same,glycan array binding signal (z-score),[10],0.491
same,glycan array binding signal (z-score),[11],-0.148
same,glycan array binding signal (z-score),[12],-0.145
same,glycan array binding signal (z-score),[13],-0.288
same,glycan array binding signal (z-score),[14],0.073
same,glycan array binding signal (z-score),[15],-0.231
same,glycan array binding signal (z-score),[16],-0.023
same,glycan array binding signal (z-score),[17],-0.387
same,glycan array binding signal (z-score),Gal4S(b1-4)GlcNAc,-0.182
same,glycan array binding signal (z-score),Gal6S(b1-3)GlcNAc6S,5.95
same,glycan array binding signal (z-score),Gal6S(b1-4)Glc6S,4.93
same,glycan array binding signal (z-score),Gal6S(b1-4)GlcNAc6S,4.56
same,glycan array binding signal (z-score),[18],-0.336
same,glycan array binding signal (z-score),GalNAc(b1-3)GalNAc,-0.424
same,glycan array binding signal (z-score),[19],-0.393
same,glycan array binding signal (z-score),GlcA(b1-6)Gal,5.98
same,glycan array binding signal (z-score),[20],-0.413
same,glycan array binding signal (z-score),[21],-0.35
same,glycan array binding signal (z-score),[22],-0.368
same,glycan array binding signal (z-score),[23],-0.312
same,glycan array binding signal (z-score),[24],-0.39
same,glycan array binding signal (z-score),[25],-0.37
same,glycan array binding signal (z-score),[26],-0.383
same,glycan array binding signal (z-score),Man(a1-6)Man,-0.371
same,glycan array binding signal (z-score),[27],-0.409
same,glycan array binding signal (z-score),[28],-0.356
same,glycan array binding signal (z-score),[29],-0.248
same,glycan array binding signal (z-score),[30],-0.385
same,glycan array binding signal (z-score),[31],-0.375
same,glycan array binding signal (z-score),[32],-0.426
same,glycan array binding signal (z-score),[33],-0.246
same,glycan array binding signal (z-score),[34],-0.003
